Assay results published in PubChem BioAssay (NCATS).
Records with an inconclusive call do not appear. Entries that show only a call come without a potency. The source holds several records for some structures; these can differ, active in one and inactive in another. Calls of active or inactive are those of the source. Calls follow the shape of the dose curve; as a rule, active = well fitted curve in the direction sought with a large enough effect; inconclusive = small, poorly fitted or top-dose-only effect, or another doubt; inactive = no such curve, though single readings can be large; an effect the other way counts as inactive or inconclusive.

biological target: Cytochrome P450 3A4 (Homo sapiens) (UniProt P08684); test: qHTS Assay for Activators of Cytochrome P450 3A4 (AID 885); conditions: recombinant CYP3A4, Luciferin-PPXE luminescence, 60 min; series mostly up to 57.1 µM; also: nearly all actives have a fitted effect of over 65% in size; also: potency is read from the fitted curve at half-maximal effect
Sequence (P08684 whole entry, looked up): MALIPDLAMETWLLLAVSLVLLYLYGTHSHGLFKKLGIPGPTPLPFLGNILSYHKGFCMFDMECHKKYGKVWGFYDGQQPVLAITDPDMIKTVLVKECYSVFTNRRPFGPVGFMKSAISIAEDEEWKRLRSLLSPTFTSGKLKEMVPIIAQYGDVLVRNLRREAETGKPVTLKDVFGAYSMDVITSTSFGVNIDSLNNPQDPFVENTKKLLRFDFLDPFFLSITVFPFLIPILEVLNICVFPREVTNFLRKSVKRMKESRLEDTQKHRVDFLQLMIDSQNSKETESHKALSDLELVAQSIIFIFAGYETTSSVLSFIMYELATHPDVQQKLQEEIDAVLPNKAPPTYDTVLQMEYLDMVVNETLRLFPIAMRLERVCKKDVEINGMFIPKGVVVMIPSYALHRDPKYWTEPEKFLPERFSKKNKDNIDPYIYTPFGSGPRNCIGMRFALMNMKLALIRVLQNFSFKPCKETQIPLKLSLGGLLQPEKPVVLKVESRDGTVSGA
Summary of the method: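 Activators are scored by enhanced luminescence from CYP3A4 conversion of luciferin-PPXE (25uM, equal to KM) to luciferin, after 60 min at RT with an NADPH-regenerating system.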

Question: For `COC(=O)c1c(OC)cc2c(c1C)Oc1c(Cl)c(OC(C)=O)c(Cl)c(C)c1C(=O)O2`, which Potency is on record?
Answer: inactive

Question: Which Potency does the source give for `COc1ccc2c(c1)OCc1c-2oc2cc(OC)ccc12` here?
Answer: inactive

Question: Which Potency does the source give for `CC(=O)Oc1ccc2c(c1C(C)C)CCC1C(C)(C)CCC[C@@]21C` (some centres not stated) here?
Answer: inactive

Question: Which Potency does the source give for `COc1cc(C/C=C/c2ccccc2)c(OC)cc1O` here?
Answer: inactive

Question: Which Potency does the source give for `C#C[C@]1(OC(C)=O)CCC2C3CCC4=CC(=O)CCC4C3CC[C@]21C` (some centres not stated) here?
Answer: inactive

Question: With `COC(=O)c1c(OC)cc2c(c1C)Oc1c(Cl)c(O)c(Cl)c(C)c1C(=O)O2` as the molecule, how does the Potency read?
Answer: inactive

Question: With `CCOC(=O)c1c(C)cc(OC)cc1O` as the molecule, how does the Potency read?
Answer: inactive

Question: For `COc1cccc(-c2cncnc2NCc2ccc(OC)cc2OC)c1`, which Potency is on record?
Answer: inactive

Question: Which Potency does the source give for `CC1(C)[C@@H](O)CC[C@]2(C)C3C(=O)C=C4C5C[C@@](C)(C(=O)O)CC[C@]5(C)CC[C@@]4(C)[C@]3(C)CC[C@@H]12` (some centres not stated) here?
Answer: inactive

Question: With `COc1cc(-c2coc3cc(OCc4ccccc4)c(OC)c(O)c3c2=O)cc(O)c1OC` as the molecule, how does the Potency read?
Answer: inactive

Question: Which Potency does the source give for `CC(=O)OC1CCC23CC1(C)CCC2C(C)(C)CC3OC(C)=O` (configuration not stated) here?
Answer: inactive

Question: With `O=C(c1cccc(F)c1)N1CCC[C@@]2(CCN(C(c3ccccc3)c3ccccc3)C2)C1` as the molecule, how does the Potency read?
Answer: inactive

Question: With `COc1ccc2c(c1)[C@@]1(C)CCC[C@](C)(CO)C1CC2` (some centres not stated) as the molecule, how does the Potency read?
Answer: inactive

Question: For `O=C(O)c1cc(O)c2c(c1)C(=O)c1cc(O)cc(O)c1C2=O`, which Potency is on record?
Answer: inactive

Question: For `COc1ccc(-c2cc(=O)c3c(OC)c(OC)c(OC)c(OC)c3o2)cc1`, which Potency is on record?
Answer: inactive

Question: With `COc1ccc(-c2nc3cnc(Nc4cccc(OC)c4)nc3n(CCC#N)c2=O)cc1` as the molecule, how does the Potency read?
Answer: inactive

Question: Which Potency does the source give for `COc1ccc2c(c1)OCC(Cc1ccc(OC)c(OC(C)=O)c1)C2=O` (configuration not stated) here?
Answer: inactive

Question: For `CC(=O)OC1CC[C@]2(C)C(CC(OC(C)=O)[C@@]3(C)C4=CC(=O)OC(c5ccoc5)[C@]4(C)CCC23)C1(C)C` (some centres not stated), which Potency is on record?
Answer: 6.31 µM (active) and inactive

Question: For `O=c1c(-c2ccccc2)coc2cc(O)cc(O)c12`, which Potency is on record?
Answer: inactive

Question: With `COc1cccc(-c2nc(Nc3ccncc3)c3ccccc3n2)c1` as the molecule, how does the Potency read?
Answer: inactive

Question: Which Potency does the source give for `COc1ccccc1CNc1ncnc2ccc(-c3cccnc3)cc12` here?
Answer: inactive

Question: Which Potency does the source give for `CC1(C)C(O)CC[C@]2(C)C1CC[C@@]1(C)C2C(=O)C=C2[C@@H]3C[C@@](C)(C(=O)O)CC[C@@]3(C)CCC21C` (some centres not stated) here?
Answer: inactive

Question: Which Potency does the source give for `O=c1c(O)c(-c2ccc(O)c(O)c2)oc2c(OC3OC(CO)C(O)C(O)C3O)c(O)cc(O)c12` (configuration not stated) here?
Answer: inactive

Question: For `CC1(C)C=CC(=O)[C@]2(C)C1CC(=O)[C@]1(C)C2CC[C@@]2(C)C(c3ccoc3)OC(=O)C3OC321` (some centres not stated), which Potency is on record?
Answer: inactive

Question: For `O=C1CC[C@@]23/C=C/C(=O)NCCCCNCCCNC(=O)/C=C/c4ccc(c2c4)OC3C1` (some centres not stated), which Potency is on record?
Answer: inactive

Question: With `COc1ccc2c(c1)OC/C(=C/c1ccc(O)c(O)c1)C2=O` as the molecule, how does the Potency read?
Answer: inactive

Question: For `CN(Cc1ccco1)c1nc(-c2cccc(C#N)c2)nc2ccccc12`, which Potency is on record?
Answer: inactive

biological target: Cytochrome P450 2D6 (Homo sapiens) (UniProt P10635); test: qHTS Assay for Inhibitors and Substrates of Cytochrome P450 2D6 (AID 891); conditions: recombinant CYP2D6, luciferin-ME EGE luminescence; series mostly up to 57.1 µM; also: nearly all actives have a fitted effect of over 60% in size; also: potency is read from the fitted curve at half-maximal effect
Sequence (P10635 whole entry, looked up): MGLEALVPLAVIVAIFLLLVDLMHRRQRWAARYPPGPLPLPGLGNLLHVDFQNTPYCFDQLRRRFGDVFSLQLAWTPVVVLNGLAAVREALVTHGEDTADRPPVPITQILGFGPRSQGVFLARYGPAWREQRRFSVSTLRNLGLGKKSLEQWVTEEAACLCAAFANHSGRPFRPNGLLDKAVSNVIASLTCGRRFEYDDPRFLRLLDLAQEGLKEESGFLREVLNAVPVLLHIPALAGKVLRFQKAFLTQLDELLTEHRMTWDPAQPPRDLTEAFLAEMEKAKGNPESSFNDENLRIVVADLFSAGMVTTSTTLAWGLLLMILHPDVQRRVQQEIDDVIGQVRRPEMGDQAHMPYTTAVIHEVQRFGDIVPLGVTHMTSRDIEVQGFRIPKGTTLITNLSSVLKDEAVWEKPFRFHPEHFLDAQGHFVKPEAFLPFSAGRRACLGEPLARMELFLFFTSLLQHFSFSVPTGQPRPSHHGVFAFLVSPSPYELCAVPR
Summary of the method: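 Luminescent read-out of luciferin formed by 5 nM human CYP2D6 demethylating 30 uM Luciferin-ME EGE (Km level) over 60 min at room temperature after NADPH regeneration addition. Data normalized to full inhibition by 1.43 uM quinidine.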

Question: Which Potency does the source give for `COc1cccc(-c2cncnc2NCc2ccc(OC)cc2OC)c1` here?
Answer: 7.94 µM (active)

Question: For `COc1ccccc1CNc1ncnc2ccc(-c3cccnc3)cc12`, which Potency is on record?
Answer: 5.01 µM (active)

Question: With `COc1c(-c2ccc(O)c(O)c2)oc2cc(O)cc(O)c2c1=O` as the molecule, how does the Potency read?
Answer: inactive

biological target: Cytochrome P450 2C19 (Homo sapiens) (UniProt P33261); test: qHTS Assay for Inhibitors and Substrates of Cytochrome P450 2C19 (AID 899); conditions: recombinant CYP2C19, luciferin-H EGE luminescence; series mostly up to 57.1 µM; also: nearly all actives have a fitted effect of over 60% in size; also: potency is read from the fitted curve at half-maximal effect
Sequence (P33261 whole entry, looked up): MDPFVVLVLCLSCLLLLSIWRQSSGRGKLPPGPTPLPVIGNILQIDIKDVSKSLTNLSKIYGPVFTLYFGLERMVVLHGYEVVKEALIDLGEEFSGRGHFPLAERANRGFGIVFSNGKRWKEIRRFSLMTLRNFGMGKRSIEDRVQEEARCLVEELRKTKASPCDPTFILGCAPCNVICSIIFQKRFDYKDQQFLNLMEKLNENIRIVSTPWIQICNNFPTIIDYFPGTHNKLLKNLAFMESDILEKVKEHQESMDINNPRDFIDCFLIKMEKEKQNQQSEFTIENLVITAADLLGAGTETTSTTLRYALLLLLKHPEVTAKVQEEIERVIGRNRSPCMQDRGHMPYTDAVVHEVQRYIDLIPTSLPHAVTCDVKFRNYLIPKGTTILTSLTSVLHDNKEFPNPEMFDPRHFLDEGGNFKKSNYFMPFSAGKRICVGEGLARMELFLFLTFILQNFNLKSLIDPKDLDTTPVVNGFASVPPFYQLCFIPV
Summary of the method: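 Signal comes from luciferase acting on luciferin released by CYP2C19-mediated hydroxylation of Luciferin-H EGE, 10uM (KM). Assay mix: 5nM enzyme, 50mM KPO4; 60 min at 37C with NADPH regeneration. Data normalized against 57uM ketoconazole.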

Question: Which Potency does the source give for `COc1cccc(-c2cncnc2NCc2ccc(OC)cc2OC)c1` here?
Answer: 1.26 µM (active)

Question: For `COc1cccc(-c2nc(Nc3ccncc3)c3ccccc3n2)c1`, which Potency is on record?
Answer: 3.16 µM (active)

Question: Which Potency does the source give for `COc1c(-c2ccc(O)c(O)c2)oc2cc(O)cc(O)c2c1=O` here?
Answer: inactive

tested on: not listed separately; test: Confirmation and Secondary Assay for Modulators of Hemoglobin Beta Chain Splicing at IVS2 654 locus (AID 910); conditions: HeLa EGFP-654 splicing reporter, GFP fluorescence, 48 h; series mostly up to 38.3 µM;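 also: HeLa cells stably carrying EGFP split by mutant beta-globin IVS2-654 intron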
Summary of the method: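 HeLa cells stably expressing EGFP interrupted by β-globin IVS2-654 intron, seeded overnight in Opti-MEM/2% FCS, then treated 2 days at 37 °C. Restored splicing read as total peak GFP intensity per well by laser scanning cytometry (488 nm excitation, 500–520 nm emission); 500 nM antisense PNA as control.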

Question: With `COC(=O)c1c(OC)cc2c(c1C)Oc1c(Cl)c(OC(C)=O)c(Cl)c(C)c1C(=O)O2` as the molecule, how does the Potency read?
Answer: inactive

Question: With `CC(=O)Oc1ccc2c(c1)CCC1C2CC[C@]2(C)C(OC(C)=O)CCC12` (some centres not stated) as the molecule, how does the Potency read?
Answer: inactive

Question: For `COc1ccc2c(c1)OCc1c-2oc2cc(OC)ccc12`, which Potency is on record?
Answer: inactive

Question: Which Potency does the source give for `CC1=CC2C(CC1=O)C(C)=CCC2C(C)C` (configuration not stated) here?
Answer: inactive

Question: With `CC(=O)Oc1ccc2c(c1C(C)C)CCC1C(C)(C)CCC[C@@]21C` (some centres not stated) as the molecule, how does the Potency read?
Answer: inactive

Question: For `COc1cc(C/C=C/c2ccccc2)c(OC)cc1O`, which Potency is on record?
Answer: inactive

Question: Which Potency does the source give for `COC(=O)CCCOc1ccc(Cl)cc1Cl` here?
Answer: inactive

Question: With `C#C[C@]1(OC(C)=O)CCC2C3CCC4=CC(=O)CCC4C3CC[C@]21C` (some centres not stated) as the molecule, how does the Potency read?
Answer: inactive

Question: Which Potency does the source give for `COC(=O)c1c(OC)cc2c(c1C)Oc1c(Cl)c(O)c(Cl)c(C)c1C(=O)O2` here?
Answer: inactive

Question: With `CCOC(=O)c1c(C)cc(OC)cc1O` as the molecule, how does the Potency read?
Answer: inactive

Question: Which Potency does the source give for `COc1cccc(-c2cncnc2NCc2ccc(OC)cc2OC)c1` here?
Answer: inactive

Question: With `CN(Cc1ccco1)c1nc(-c2ccccc2Cl)nc2ccccc12` as the molecule, how does the Potency read?
Answer: inactive

Question: Which Potency does the source give for `COc1cc(-c2coc3cc(OCc4ccccc4)c(OC)c(O)c3c2=O)cc(O)c1OC` here?
Answer: inactive

Question: Which Potency does the source give for `CC(=O)OC1CC2C(C)(C)CCC(=O)[C@@]2(C)C2CC[C@@]3(C)C(c4ccoc4)OC(=O)C4OC43[C@]12C` (some centres not stated) here?
Answer: inactive

Question: With `CC(=O)OC1CCC23CC1(C)CCC2C(C)(C)CC3OC(C)=O` (configuration not stated) as the molecule, how does the Potency read?
Answer: inactive

Question: For `O=C(O)c1cc(O)c2c(c1)C(=O)c1cc(O)cc(O)c1C2=O`, which Potency is on record?
Answer: inactive

Question: Which Potency does the source give for `COc1ccc(-c2cc(=O)c3c(OC)c(OC)c(OC)c(OC)c3o2)cc1` here?
Answer: inactive

Question: For `COc1ccc2c(c1)OCC(Cc1ccc(OC)c(OC(C)=O)c1)C2=O` (configuration not stated), which Potency is on record?
Answer: inactive

Question: Which Potency does the source give for `CC(=O)OC1CC[C@]2(C)C(CC(OC(C)=O)[C@@]3(C)C4=CC(=O)OC(c5ccoc5)[C@]4(C)CCC23)C1(C)C` (some centres not stated) here?
Answer: inactive

Question: For `O=c1c(-c2ccccc2)coc2cc(O)cc(O)c12`, which Potency is on record?
Answer: inactive

Question: With `COc1cccc(-c2nc(Nc3ccncc3)c3ccccc3n2)c1` as the molecule, how does the Potency read?
Answer: inactive

Question: For `N[C@H](C(=O)O)C(O)C(O)C(O)CO` (some centres not stated), which Potency is on record?
Answer: inactive

Question: Which Potency does the source give for `NCC1OC(n2cnc3c(=O)[nH]c(N)nc32)C(O)C1O` (configuration not stated) here?
Answer: inactive

Question: Which Potency does the source give for `COc1ccccc1CNc1ncnc2ccc(-c3cccnc3)cc12` here?
Answer: inactive

Question: With `O=c1c(O)c(-c2ccc(O)c(O)c2)oc2c(OC3OC(CO)C(O)C(O)C3O)c(O)cc(O)c12` (configuration not stated) as the molecule, how does the Potency read?
Answer: inactive

Question: For `CC1(C)C=CC(=O)[C@]2(C)C1CC(=O)[C@]1(C)C2CC[C@@]2(C)C(c3ccoc3)OC(=O)C3OC321` (some centres not stated), which Potency is on record?
Answer: inactive

Question: With `O=C1CC[C@@]23/C=C/C(=O)NCCCCNCCCNC(=O)/C=C/c4ccc(c2c4)OC3C1` (some centres not stated) as the molecule, how does the Potency read?
Answer: inactive

Question: With `COc1ccc2c(c1)OC/C(=C/c1ccc(O)c(O)c1)C2=O` as the molecule, how does the Potency read?
Answer: inactive

Question: With `COc1ccc(C(=O)O)c(O)c1OC` as the molecule, how does the Potency read?
Answer: inactive
